High-throughput results as filed in PubChem BioAssay.
TWEAK Fn14 block – TWEAK-Fn14 signaling inhibition; TWEAK-stimulated Fn14 reporter cells, luciferase luminescence, 8 h; inhibition, % at 10 µM; hit rate 2% among 360,000; AID 1159606; in the data active means inhibition above about 50%
EBV LMP1 NFkB – Epstein-Barr LMP1 NF-kappaB reporter inhibition | inhibition, % at 12.5 µM | LMP1-induced NF-kappaB luciferase reporter cells, luminescence | hit rate 0.69% among 350,000 | AID 504558; in the data active means inhibition above about 41%; inconclusive means no clear call, values can overlap the other calls;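 further: 0% = neutral control wells and 100% = reference inhibitor control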
LGR2 antag – inhibitors of bursicon-induced Drosophila LGR2 receptor cAMP signaling. HEK293 LGR2, CRE-luciferase, bursicon-stimulated, 4 h. inhibition, % at 9.99 µM. hit rate 0.35% among 380,000. AID 720647;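 active means drop in luminescence signal, shown as inhibition above about 50% in the replicate tests, limit read from the data, passing the limit was not always enough; inconclusive means probably only some replicates passing the limit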;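 further: agonist challenge used bursicon conditioned medium at about half maximal strength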
HSF-1 act – increases HSF-1 driven luciferase reporter signal. AID 504408. hit rate 1.7% among 300,000. NIH3T3-HGL HSF-1 luciferase reporter, MG132, 8 h; 100% = twice DMSO control signal. activation, % at 9 µM;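 active means mean replicate activation of at least 50% with a set share of replicates each reaching 50%; inconclusive means only one of those two conditions met; inactive means mean below 50% and too few replicates reaching it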;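 further: 0% = median of the neutral control wells and 100% = twice that signal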
TROY signal inh – blocks TROY-dependent signaling in reporter cells | hit rate 0.98% among 360,000 | Q293 LMP1-TROYcd NF-kB luciferase reporter, 4 h | inhibition, % at 10 µM | AID 1347056;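 active means compounds whose plate-normalised and pattern-corrected inhibition of the luciferase reporter signal at the single screening dose is 50% or more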
HSF1 inhib – HSF1 inhibition. NIH3T3-HGL HSE-luciferase, MG132-induced, luminescence 8 h; hits give low values. activity change, negative = inhibition, % at 7.5 µM (by protocol). hit rate 0.77% among 300,000;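 active means more than half of replicate wells show activity change below -50%, luminescence cut by over half; inconclusive means some wells, but at most half, below -50%; inactive means no replicate well below -50%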;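 further: luciferase reports HSF-1 transcriptional activity via heat shock element; 0% = median of DMSO wells and -100% = zero luminescence signal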
* = called active by the depositor; ? = inconclusive; . = no result shown. An excerpt weighted towards active compounds, which were near 3.6% of everything screened.

SMILES	TWEAK Fn14 block	EBV LMP1 NFkB	LGR2 antag	HSF-1 act	TROY signal inh	HSF1 inhib
O=C(CN1CCN(S(=O)(=O)c2ccccc2)CC1)NC(=O)NCc1ccccc1	-7	4	.	12	-5	2
CCOC(=O)c1[nH]c2ccccc2c1NC(=O)NC(C)C	6	4	12	30	2	15
N/C(=N\OC(=O)c1ccc(Cl)cc1Cl)c1cccnc1	22	4	-24	48	-39	19
O=C(Nc1ccc(Oc2ccccc2)cc1)c1ccc2sc([C@H]3C[C@H](O)[C@@H](CO)O3)nc2c1	95*	.	25	.	52*	.
O=C(Nc1ccc(S(=O)(=O)N2CCOCC2)cc1)c1ccc(Br)o1	3	-8	.	59*	-28	12
Cc1ccc(S(=O)(=O)Nc2ccc3c(c2)C(=O)N([C@@H](C)CO)C[C@@H](C)[C@H](CN(C)CC2CC2)OCCCC[C@H](C)O3)cc1	.	.	-9	.	.	.
CCOc1ccc2c(c1)ncn2Cc1ccccc1	-12	0	-19	32	-19	13
COc1ccc(NC(=O)Nc2ccc3c(c2)C(=O)N([C@H](C)CO)C[C@@H](C)[C@@H](CN(C)C(=O)Nc2ccc(F)cc2)O3)cc1	.	.	12	.	.	.
Nn1cnnc1N/N=C/c1ccccc1C(F)(F)F	-18	0	8	?	2	29
C[C@H]1CN([C@@H](C)CO)C(=O)Cc2cc(NC(=O)C3CC3)ccc2O[C@@H]1CN(C)Cc1ccc(Oc2ccccc2)cc1	.	.	-6	.	.	.
Cn1c(NC(=O)/C=C/c2ccc(Cl)c(Cl)c2)cc(=O)n(C)c1=O	-25	-24	-13	56*	-30	44
CCOC(=O)/C(=C/c1c(C)n(C)c2ccc([N+](=O)[O-])cc12)C(C)=O	73*	9	36	-4	50*	26
CCOc1ccc(N(CC(=O)NC2CC3CCC2C3)S(=O)(=O)c2ccccc2)cc1 (stereo unspecified)	56*	18	15	-1	-3	0
CO[C@@H]1CN(C)C(=O)c2ccc(NC(=O)Cc3ccccc3)cc2OC[C@@H](C)NC[C@@H]1C	.	.	6	.	.	.
CCN1C(=O)C(C(=O)Nc2ccc(OC)cc2)C2CC1(C)Oc1ccccc12 (stereo unspecified)	78*	-9	.	17	.	7
CCN(C(=O)c1ccc2c(SCC(=O)O)c3c(nc2c1)CCC3)c1cc(Cl)ccc1OC	16	1	15	-79	-3	-73*
C=CCN1C(c2cccc(C(F)(F)F)c2)=CS/C1=C(/C#N)c1nnc(N2CCOCC2)n1-c1ccccc1	2	8	14	0	13	-8
CCN1[C@H](C(=O)NCC2CC2)[C@@H](CO)[C@@H]2Cn3c(ccc(-c4ccccc4OC)c3=O)[C@@H]21	.	.	-8	.	.	.
COc1ccc(NC(=O)Nc2ccc3c(c2)C(=O)N([C@H](C)CO)C[C@@H](C)[C@@H](CN(C)C(=O)NC2CCCCC2)OCCCC[C@@H](C)O3)cc1	.	.	14	.	.	.
COc1cc(OC)c(OC)cc1/C=C1\CCC/C(=C\c2cc(OC)c(OC)cc2OC)C1=O	56*	13	2	21	11	10
COc1ccc(C(=O)Nc2nnc(-c3ccco3)s2)cc1	85*	22	81*	-12	39	4
O=C(C1CCOCC1)N1CC(=O)N2[C@@H](CO)[C@H](c3ccc(C#Cc4cccc(F)c4)cc3)[C@@H]2C1	.	.	-13	.	.	.
COc1ccc(/C=N\NC(=O)/C(=C\Nc2nccc(C)n2)NC(=O)c2ccccc2)cc1	71*	7	10	3	.	-1
CCCCN(C(=O)c1ccc([N+](=O)[O-])s1)c1c(N)n(CCCC)c(=O)[nH]c1=O	15	8	3	-70	4	-62*
CC(C)Cc1nc2sc3c(NCc4ccco4)ncnc3c2c2c1COC(C)(C)C2	52*	-7	.	18	24	8
CC(C)Cc1ccc(C#N)c(SCC(N)=O)n1	-6	-5	7	-69	-6	-59*
COc1ccc(NC(=O)COC(=O)[C@@H]2CCCN2C(=O)c2cccs2)c(OC)c1	5	-1	.	-10	-8	-15
Cc1noc(C)c1S(=O)(=O)N(C)C[C@H]1OCCCC[C@H](C)Oc2ccc(NC(=O)Nc3ccccc3)cc2C(=O)N([C@H](C)CO)C[C@H]1C	.	.	7	.	.	.
COCc1nc2sc3c(c2c(=O)[nH]1)CCCC3	-15	4	19	-5	-15	1
COc1ccccc1C(=O)Nc1nc2ccc(S(C)(=O)=O)cc2s1	26	-4	.	14	-20	9
